Source: PubChem (National Center for Advancing Translational Sciences (NCATS))
A selection: hits, their analogues and other compounds. The true share with any hit is near 12%.
G9a inh = qHTS Assay for Inhibitors of Histone Lysine Methyltransferase G9a; Potency, µM (top dose mostly 102 µM), inactives show at the top dose activity, negative = inhibition, most hits filed as inhibitors; AID 504332, 2011; Histone-lysine N-methyltransferase EHMT2 (Homo sapiens), Q96KQ7; G9a H3K9 monomethylation, AlphaScreen, 2 h; actives 8.8% (n = 350,000); also: % is scaled to controls: 0 for no effect and ±100 for the full control effect; nearly all actives have a fitted effect of over 75% in size
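G9a (20 nM) was preincubated 15 min with compound, then reacted 2 h at room temperature with 500 nM biotin-H3K9 peptide and 20 µM SAM. Monomethyl-H3K9 detected by AlphaScreen using anti-H3K9me1 antibody.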
Sfp inh = qHTS Assay for Inhibitors of Bacillus subtilis Sfp phosphopantetheinyl transferase (PPTase). actives 3.5% (n = 310,000). AID 1490, 2009. Biochemical Sfp PPTase activity, qHTS. Potency, µM, inactives show largest response in the series, negative = inhibition, actives largely listed as inhibitors. 4'-phosphopantetheinyl transferase ffp (Bacillus subtilis), Q9F4F7;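 also: the enzyme is Sfp with the accession as filed and its product quenches rhodamine fluorescence; 0% = enzyme reaction without inhibitor and -100% = no enzyme wells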
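Compounds were incubated with enzyme (final 15 nM) for 15 min at room temperature before substrate addition started the reaction. Fluorescence at 525 nm excitation, 598 nm emission was recorded immediately and after 30 minutes.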
PLK1 PBD block = qHTS for Inhibitors of PLK1-PDB (polo-like kinase 1 - polo-box domain): Primary Screen; Serine/threonine-protein kinase PLK1 (Homo sapiens), P53350; Plk1 PBD binding of FITC phosphopeptide, fluorescence polarization; Potency, µM, for inactives: max response, negative = inhibition, hits mostly inhibitors; actives 2.8% (n = 360,000); AID 720504, 2013; also: series mostly up to about 57 µM; % is scaled to controls: 0 for no effect and ±100 for the full control effect; nearly all actives have a fitted effect of over 65% in size
BAZ2B block = qHTS Assay for Inhibitors of BAZ2B; Bromodomain adjacent to zinc finger domain protein 2B (Homo sapiens), Q9UIF8; AlphaScreen BAZ2B-H3K14Ac peptide displacement; Potency, µM (series often up to 114 µM), for the others: at the top dose activity change, negative = inhibition, most hits filed as inhibitors; actives 4.4% (n = 360,000); also: % is scaled to controls: 0 for no effect and ±100 for the full control effect; nearly all actives have a fitted effect of over 60% in size
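BAZ2B (50 nM) with biotin-H3(5-23)K14Ac peptide (50 nM) in PBS pH 7.4, 0.01% Tween-20, preformed 30 min, then compound 30 min at room temperature; top concentration 110uM. AlphaScreen streptavidin donor/nickel chelate acceptor beads (10 ug/mL final), 20 min dark, signal read.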
HP1b binding inh = HTS for Inhibitors of HP1-beta Chromodomain Interactions with Methylated Histone Tails; actives 0.56% (n = 390,000); AlphaScreen HP1-beta / biotin-H3K9me3 peptide binding; Potency, µM (highest dose often 114 µM), for the others: at the top dose activity change, negative = inhibition, actives largely listed as inhibitors; also: nearly all actives have a fitted effect of over 70% in size
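AlphaScreen: HP1-beta (50 nM) preformed 30 min with biotin-H3(1-18)K9me3 peptide (50 nM) in PBS pH 7.4, 0.01% Tween-20. Compound added for 30 min at RT, then streptavidin donor/nickel chelate acceptor beads (10 ug/mL) for 30 min.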
JMJD2A Tudor inh = qHTS Assay for Inhibitors of JMJD2A-Tudor Domain. AID 504339, 2011. actives 4.4% (n = 390,000). Lysine-specific demethylase 4A (Homo sapiens), O75164. AlphaScreen JMJD2A-Tudor / H3K4me3 peptide binding. Potency, µM (series often up to 114 µM), inactives show top-dose activity change, negative = inhibition, most hits filed as inhibitors; also: % is scaled to controls: 0 for no effect and ±100 for the full control effect; nearly all actives have a fitted effect of over 50% in size
* = called active by the depositor; ? = inconclusive; · = no result given; [ ] = another dose, or the depositor's remark. Calls follow the shape of the dose curve; as a rule, active = well fitted curve in the direction sought with a large enough effect; inconclusive = small, poorly fitted or top-dose-only effect, or another doubt; inactive = no such curve, though single readings can be large; an effect the other way counts as inactive or inconclusive. Potency is read from the fitted curve at half-maximal effect.

SMILES | G9a inh | Sfp inh | PLK1 PBD block | BAZ2B block | HP1b binding inh | JMJD2A Tudor inh
O=C1c2cccc(Cl)c2C(=O)c2c1cccc2N1CCCC1 | · | · | -23% | · | 22µM* | ?
O=[N+]([O-])c1cc(S(=O)(=O)N2CCCC2)ccc1O | 13%[59 µM] | 2% | -13% | 6% | 14% | -14%
COc1ccc(C(=O)c2no[n+]([O-])c2C(=O)c2ccc(OC)cc2)cc1 | 8.9µM* | -13% | ? | -9% | -24% | ?
CCN(CC(=O)Nc1ccc(NC(C)=O)cc1)C(=O)c1ccc(N(C)S(=O)(=O)c2ccc(C)cc2)cc1 | · | · | 1% | · | 35% | -9%
COc1ccc(N2CCN(c3nc(-c4cccs4)nc4ccccc34)CC2)cc1 | 20µM* | -16% | -6% | ? | ? | ?
CCN1CCN(C(=O)CSc2nc(N)cc(N)n2)CC1 | 45µM* | -2% | -10% | -9% | 37% | -14%
CCOC(=O)c1cc2oc(C)cc2n1CC(=O)OC1CCCCC1 | ? | 79µM* | -9% | ? | 22% | -30%
CN(C)c1ccc(C(C(=O)NC2CCCCC2)N(Cc2ccco2)C(=O)c2snc(C(N)=O)c2N)cc1 (stereo not given) | ? | 9% | -10% | 40µM* | ? | ?
CCN(CC)CCn1c(-c2ccccc2)nc2c(NCCO)nc(C)nc21 | · | 23% | · | · | · | ·
CC(OC(=O)c1ccc(Cl)nc1)C(=O)N1CCc2ccccc21 (stereo not given) | -28% | · | 4% | 13% | 5% | -13%
Cc1cc(C(=O)Nc2ccccc2C(=O)O)ccc1NC(=O)COc1cccc(C)c1C | 5% | 20% | ? | -18% | 20% | -19%
COc1cccc(N2CCN(C(=O)c3ccc(CS(=O)c4ccc(C)cc4)o3)CC2)c1 (stereo not given) | 50µM* | 8% | -19% | -27% | 3%[57 µM] | -11%
COc1ccc(C2/C(=C(/O)c3cnn(-c4ccccc4)c3C)C(=O)C(=O)N2CCN(C)C)cc1OC (stereo not given) | · | · | -9% | · | 25% | 18µM*
O=C(NCC1CCN(C(=O)c2c(F)c(F)c(F)c(F)c2F)CC1)c1c(F)c(F)c(F)c(F)c1F | 79µM* | 6% | -4% | -1% | 24% | 3%
Cc1cccc(C)c1NC(=O)CCS(=O)(=O)c1ccc(Br)cc1 | 7% | 13% | -5% | 0% | 23% | -9%
COc1ccc(CC(=O)N2CCN(c3ccccc3)CC2)cc1 | 7% | 7% | 1% | -22% | 36% | -1%
Cc1sc(N)c(C(=O)c2ccccc2)c1C | · | 16µM* | 3.8µM* | ? | -23% | -5%[11.4 µM]
CC1CC(C)CN(S(=O)(=O)c2ccc(NC(=O)c3ccc(=O)[nH]c3)cc2)C1 (stereo not given) | 17%[12.7 µM] | · | 9% | 2% | 28% | 1%
CN(CCC#N)C(=O)COC(=O)c1c2c(nc3ccccc13)/C(=C\c1ccco1)CC2 | · | · | -16% | · | ? | ?
COc1cc([N+](=O)[O-])cc(/C=N/NC(=O)c2cccnc2)c1O | · | 1% | -6% | 18µM* | 13% | 22µM*
CCOC(=O)c1sc2nc(N3CCOCC3)c3c(c2c1N)CC(C)(C)N(C)C3 | ? | 11% | -2% | 5% | 20% | -22%
c1cc2ccc3ccc(CN4CCOCC4)c4ccc(c1)c2c34 | 2%[59 µM] | -13% | -3% | 31% | 68% | 2%
C=CC[C@@H]1C=C[C@@H](O/N=C\C[C@@H]2C=C[C@H](OC(C)=O)[C@H](COC(C)=O)O2)[C@@H](CO)O1 | · | -20% | · | · | · | ·
COc1ccccc1NC1=C(NC(C)=O)C(=O)c2ccccc2C1=O | 7.9µM* | -97% | ? | ? | 50µM* | ?
CCCCc1ccc(S(=O)(=O)NCCCN2CCCC2=O)cc1 | · | 0% | 3% | 4% | 17% | -7%
COc1ccc(NC(=S)Nc2ccccc2C(F)(F)F)cc1 | -32% | -19% | -3% | -25% | 37% | -3%
